Data on 61 molecules can be found in PubChem BioAssay AID651819 (National Center for Advancing Translational Sciences (NCATS), 2012).

In all, about 360,000 compounds went through this assay and about 1,100 (0.31%) were called active. Only a selection was taken, and actives are over-represented in it overall. A number with no mark means an inactive call. Rule as the data show it: active = activity change below about -30%; inactive = the rest.
% is scaled to controls: 0 for no effect and ±100 for the full control effect.

This test relates to cytosolic chaperonin (CCT/TRiC complex). The experiment in a line: High-Throughput Screening for Modulators of Cytosolic Chaperonin Activity. Particulars: purified chaperonin ATPase assay, HTRF ADP detection, 30 min; stronger effect = lower value. The text has this: The eukaryotic chaperonin named TRiC (for TCP-1 ring complex), also called CCT (for chaperonin containing TCP1), is an essential and conserved chaperone required for the folding and activation of 10-15% of the proteins encoded by the human genome. […] Despite its central role in cellular folding, little is known about TRiC mechanism and mode of substrate binding. Currently, no specific TRiC inhibitors are available. Given the early promise of other chaperone-directed inhibitors as cancer therapeutics (e.g. HSP90 inhibitors), inhibitors of TRiC activity may also selectively target transformed cells and have potential use as therapeutics for cancer.
To this end, a miniaturized assay was developed to screen against the Molecular Libraries Small Molecule Repository (MLSMR).
NIH Chemical Genomics Center [NCGC]
NIH Molecular Libraries Probe Centers Network [MLPCN]
Assay Submitter (PI): Judith Frydman, Stanford University
1.5 uL/well TRiC enzyme suspended in buffer (30 mM TRIS pH7.4, 100 mM KCl, 5 mM MgCl2, 1 mM DTT) was added with BioRAPTR FRD dispenser at 40 nM or 20 nM (based on the enzymatic activity of used batches) final concentration to a white solid bottom medium binding 1536-well plate (Greiner Bio-One, Monroe, NC), and quickly spanned down. 23 nl/well of compound solutions in DMSO were added with a pintool transfer (Kalypsis, San Diego, CA) at a single 76 uM final concentration. Next, 1.5 µl/well ATP was dispensed with BioraptR at 10 uM final concentration after which the plates were incubated at 37 deg C for 30 min. HTRF(R) Transcreener(R) ADP (Cisbio US, Bedford, MA) detection reagents were prepared accordingly to the protocol and dispensed into the plate (1.5 uL/well each), incubated for 30 min at ambient temperature. Then, the plates were read using Envision reader with excitation at 330nm and emission at 615nm (Eu(3)-Cryptate donor signal) and 665nm (d2 acceptor signal). The ratio of […] was calculated for each well.
(In TR-FRET formats the signal depends on donor and acceptor labels being close together.)
`O=C(NCCCN1CCOCC1)c1cc(-c2ccccc2F)no1`: the activity change was 1.6%.

As for `Cc1cccc(N)c1SC1CCCCC1O` (stereo unspecified), the activity change is -39.7% (active).

Take `Cc1cc(C)n2nc(C(=O)Nc3cccc(S(=O)(=O)N4CCOCC4)c3)nc2n1`: the activity change was -34.4% (active).

For the molecule `COc1cc2nc(CN(C)Cc3ccc(F)cc3)[nH]c(=O)c2cc1OC`, the activity change is -1.05%.

For `CC(C)(C)C(=O)NC1CC2CCCC(C1)N2C(=O)Nc1ccccc1F` (stereo unspecified), the activity change is -5.23%.

`CCN(CC)CCN1C(=O)C2C(C(=O)Nc3ccc(Br)cc3)C3C=CC2(O3)C1C(=O)NC1CCCCC1` (stereo unspecified): the activity change is -40.8% (active).

As for `CS(=O)(=O)N(Cc1nc2sc3c(c2c(=O)[nH]1)CCCC3)C1CCCCC1`, the activity change was -3.6%.

On to `Cc1cccc2c1cnn2C(=O)CCC(=O)NC1CCCCC1`, for which the activity change is 0.998%.

For the molecule `COc1ccc(NC(=O)C(=O)NCC(=O)Nc2cccc(C(F)(F)F)c2)cc1`, the activity change is -44.8% (active).

Turning to `CC(Cc1cccs1)N(Cc1ccc(Cl)cc1)C(=O)c1ccncc1` (stereo unspecified), the activity change is 1.98%.

Consider `CC(C)NC(=O)CCCn1c(=S)[nH]c2cc3c(cc2c1=O)OCO3`, for which the activity change was -1.56%.

Turning to `Cc1cc(=O)oc2ccc(OCC(=O)O)cc12`, the activity change was -57.7% (active).

Consider `Cc1cccc(-n2c(SCC(=O)Nc3cccc(S(=O)(=O)NC4=NCCCCC4)c3)nc3ccccc3c2=O)c1C`, for which the activity change is -6.85%.

Take `COc1ccc(NC(=O)C2CCC(CNS(=O)(=O)c3csc(C(N)=O)c3)CC2)cc1OC` (stereo unspecified): the activity change is -80.6% (active).

For `CC(=O)c1cc2c(cc1NC(=O)CN1CCCCCC1)OCO2`, the activity change was -1.13%.

With `CCc1ccc(C(=O)N2CCN(S(=O)(=O)c3sc(C(=O)O)c(C)c3C(=O)O)CC2)cc1`, the activity change was -1.96%.

As to `CN(C)S(=O)(=O)c1cccc(-c2nn(-c3ccccc3)cc2/C=C2\SC(=S)N(CC(=O)O)C2=O)c1`, the activity change was -61.8% (active).

On to `COC(=O)c1ccc(SCc2ccccc2)nc1`, for which the activity change is -0.717%.

Turning to `CCc1ccc(CN(C)C(C)C(=O)Nc2ccc(S(=O)(=O)N3CCCC3)cc2)cc1` (stereo unspecified), the activity change was -0.65%.

On to `Nc1nc(NCC2CCCO2)nc(Nc2ccccc2F)c1[N+](=O)[O-]` (stereo unspecified), for which the activity change was 0.16%.

For the molecule `O=C(Nc1ccc(Br)cc1)c1cc(S(=O)(=O)Nc2ccccn2)ccc1Cl`, the activity change was -1.07%.

For the molecule `O=C(NCc1ccccc1)C(=O)NCC1OCCN1S(=O)(=O)c1ccc(Br)cc1` (stereo unspecified), the activity change was -1.3%.

As to `CC(CO)(CO)NC(=O)c1ccc(=O)[nH]n1`, the activity change is 1.59%.

For the molecule `O=C1N[C@H](Cc2ccccc2)C(=O)N[C@H]1Cc1cn(S(=O)(=O)c2ccccc2)c2ccccc12`, the activity change is -2.61%.

Turning to `O=S1(=O)CC(N2CCN(c3ccccn3)CC2)CN1Cc1ccc(F)cc1` (stereo unspecified), the activity change was -0.743%.

On to `CCc1ccc(/C=N/NC(=O)c2ccc(OC3CCCC3)cc2)s1`, for which the activity change is -13.3%.

Consider `Cc1n[nH]c(=O)n1-c1ccc(Oc2ccccc2)cc1`, for which the activity change is -105% (active).

`O=C(OCCN1CCOCC1)C1(c2ccccc2)CCCCC1`: the activity change was 0.343%.

With `CCc1c(C)nc(SCC(=O)NC2CCCC2)[nH]c1=O`, the activity change was -41.7% (active).

For `Cc1nn(-c2ccccc2)c2sc(C(=O)N(Cc3ccco3)C(C)C(=O)NC(C)(C)C)cc12` (stereo unspecified), the activity change was 1%.

Turning to `CN(c1ccccc1)S(=O)(=O)c1ccc(C(=O)NCc2cccnc2)cc1`, the activity change was 0.104%.

Take `NC(=O)c1nsc(C(=O)N(CCCN2CCOCC2)C(C(=O)NC2CCCCC2)c2ccc(Cl)cc2)c1N` (stereo unspecified): the activity change is -0.121%.

Take `COC(=O)[C@@H](NC(=O)NCc1cccc(OC)c1)C(C)C`: the activity change was -2.29%.

In the case of `Cc1ccc(-c2cc(C(F)(F)F)n3ncc(C(=O)N4CCCCC4c4cccnc4)c3n2)cc1` (stereo unspecified), the activity change was -3.01%.

In the case of `COCc1ccc(C(=O)NC2CC(C)(C)Cc3c2cnn3-c2ccc(C)cc2)o1` (stereo unspecified), the activity change is -1.13%.

For the molecule `O=C(Nc1cccc(Cl)c1Cl)c1ccccc1NC(=O)C1CC=CCC1C(=O)O` (stereo unspecified), the activity change is 1.29%.

Consider `O=C(CSC1=NS(=O)(=O)c2cc(F)ccc2N1)Nc1ccccc1F`, for which the activity change is 0.641%.

As for `CCCCCCn1cc(C(=O)O)c(=O)c2cc(F)c(N3CCCCC3)cc21`, the activity change was -2.93%.

Regarding `CCCc1ccc(OCC(O)CN2CCN(C(=O)OCC)CC2)cc1` (stereo unspecified), the activity change is 0.305%.

As for `CCOC(=O)c1c(CN2CCOCC2)n(-c2ccccc2)c2ccc(O)cc12`, the activity change was -1.1%.

Regarding `O=C(Cc1ccccn1)c1ccc(O)cc1O`, the activity change is -0.381%.

For `CNC[C@H](CC1CCCCC1)NC[C@H](NCCC1CCCC1)[C@H](C)O`, the activity change was -0.857%.

Consider `COc1ccc(C(O)c2nc(-c3ccc4c(c3)OCO4)cs2)cc1` (stereo unspecified), for which the activity change was -0.395%.

Consider `CCOC1CS(=O)(=O)CC1OCC` (stereo unspecified), for which the activity change was 0.485%.

Turning to `COc1ccc(-n2nc3c(c2NC(=O)c2ccc(N4C(=O)CCC4=O)cc2)CSC3)cc1`, the activity change was -0.865%.

Take `CCOc1cccc(NC(=O)Cn2nc(-c3ccc4c(c3)OCCO4)ccc2=O)c1`: the activity change is 2.22%.

For `CC(=O)c1c(C)n(-c2ccc(C)cc2)c2ccc(O)cc12`, the activity change was -47.3% (active).

With `COC(=O)c1ccc(S(=O)(=O)c2ccc(C(=O)OC)s2)s1`, the activity change was 1.17%.

On to `Cc1onc(-c2c(F)cccc2Cl)c1C(=O)Nc1cccc(S(=O)(=O)N2CCCCC2)c1`, for which the activity change was -0.204%.

For `Cc1ccc(S(=O)(=O)/N=C(/NC(=S)Nc2c(C)n(C)n(-c3ccccc3)c2=O)c2ccccc2)cc1`, the activity change is -1.68%.

For the molecule `COc1cccc(CNS(=O)(=O)c2csc(C(N)=O)c2)c1`, the activity change is 0.982%.

As for `Cc1ccc(-n2ncc3c2CC(C)(C)CC3NC(=O)Cc2c(C)noc2C)cc1` (stereo unspecified), the activity change is 1.55%.

Turning to `COc1ccc2c(C)cc3nnnn3c2c1`, the activity change was -38.8% (active).

For the molecule `CCc1cc(CNC(=O)CC2C(=O)NCCN2CC2CCCCC2)on1` (stereo unspecified), the activity change is -0.174%.

As for `COc1ccc(N2C(=O)CCC(C(=O)N(C)C3CCCCC3)C2c2ccc(OC)c(OC)c2)cc1` (stereo unspecified), the activity change was -0.957%.

`COc1ccc(CN2CCCC(CNC(=O)c3ccc(F)cc3)C2)cc1OC` (stereo unspecified): the activity change is -2.54%.

`Cc1ccc(CN2CC(C(=O)NNC(=O)Cn3ccc(C(F)(F)F)n3)CC2=O)cc1` (stereo unspecified): the activity change is -2.29%.

Turning to `CCN1CCN(C(C(=O)NC2CCCC2)c2cc3c(cc2[N+](=O)[O-])OCO3)CC1` (stereo unspecified), the activity change was -0.623%.

As to `CC(O)(c1cccc(F)c1)c1nc(-c2ccc3c(c2)OCO3)cs1` (stereo unspecified), the activity change was -0.833%.

`CCOC(=O)C1CCN(C(=O)COc2cc(C)c(Br)c(C)c2)CC1`: the activity change was -2.02%.

`Cc1ccc(-c2nn(-c3ccccc3)cc2/C=C/C(=O)Nc2cccc(S(N)(=O)=O)c2)cc1`: the activity change is 0.245%.
